Results published in PubChem BioAssay (Tox21).
Records with an inconclusive call do not appear. Active and inactive are the calls of the source. Unless noted, calls follow the shape of the dose curve; as a rule, active = well fitted curve in the direction sought with a large enough effect in the repeat runs; inconclusive = weak or mixed curves; inactive = no such curve, though single readings can be large; an effect the other way counts as inactive or inconclusive.

Assays:
[1] = qHTS assay to identify aromatase inhibitors - cell viability counter screen (AID 743084);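 also: cells stimulated with testosterone during compound exposure; nearly all actives have a fitted effect of over 55% in size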
[2] = target: Aryl hydrocarbon receptor (Homo sapiens) (UniProt P35869); assay: qHTS assay to identify small molecule that activate the aryl hydrocarbon receptor (AhR) signaling pathway (AID 743085);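 also: HG2L7.5c1 human HepG2 liver cells with stably integrated DRE-driven firefly reporter; series mostly up to about 70 µM; nearly all actives have a fitted effect of over 15% in size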
Chain of Aryl hydrocarbon receptor (Homo sapiens) (P35869 whole entry, looked up): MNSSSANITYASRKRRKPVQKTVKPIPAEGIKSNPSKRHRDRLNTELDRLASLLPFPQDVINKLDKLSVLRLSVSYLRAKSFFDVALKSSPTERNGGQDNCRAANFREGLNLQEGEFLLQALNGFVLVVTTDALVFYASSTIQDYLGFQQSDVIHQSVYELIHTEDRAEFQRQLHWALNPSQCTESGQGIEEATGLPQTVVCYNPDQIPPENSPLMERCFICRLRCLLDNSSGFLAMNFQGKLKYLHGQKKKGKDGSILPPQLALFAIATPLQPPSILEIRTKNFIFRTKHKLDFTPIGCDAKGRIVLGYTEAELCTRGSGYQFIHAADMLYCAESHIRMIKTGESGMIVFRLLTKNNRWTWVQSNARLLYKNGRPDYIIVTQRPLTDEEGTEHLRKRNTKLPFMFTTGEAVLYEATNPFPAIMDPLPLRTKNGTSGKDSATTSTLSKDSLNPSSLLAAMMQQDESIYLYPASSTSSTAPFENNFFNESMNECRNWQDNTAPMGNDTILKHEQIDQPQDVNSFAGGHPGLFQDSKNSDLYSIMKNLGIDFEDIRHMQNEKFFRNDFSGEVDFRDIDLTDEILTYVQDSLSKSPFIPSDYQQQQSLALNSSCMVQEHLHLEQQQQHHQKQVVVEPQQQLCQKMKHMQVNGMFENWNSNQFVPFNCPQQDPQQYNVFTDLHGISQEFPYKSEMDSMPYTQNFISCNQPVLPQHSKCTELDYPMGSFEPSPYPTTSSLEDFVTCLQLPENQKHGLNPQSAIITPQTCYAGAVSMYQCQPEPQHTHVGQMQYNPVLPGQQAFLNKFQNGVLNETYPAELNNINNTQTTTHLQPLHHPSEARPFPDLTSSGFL
Method in brief: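 Measured in HG2L7.5c1 cells: CellTiter-Fluor signal (30 min incubation, 37C) for viability, then luciferase luminescence (30 min, room temperature). Compound contact time was 24 h at 37C, following a 5 h pre-incubation.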

[3] = qHTS assay to identify small molecule that activate the aryl hydrocarbon receptor (AhR) signaling pathway - cell viability counter screen (AID 743086);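 also: HepG2 liver cells carrying the AhR DRE luciferase reporter; series mostly up to about 70 µM; nearly all actives have a fitted effect of over 45% in size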
Method in brief: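 HepG2-AhR-luc (HG2L7.5c1) cells, 4000/well, were preincubated 5 h at 37C, exposed to compound in qHTS format for 24 hr at 37C, then given CellTiter-Fluor for 30 min; viability was read as fluorescence in the reporter wells.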

[4] = target: Peroxisome proliferator-activated receptor gamma (Homo sapiens) (UniProt P37231); assay: qHTS assay to identify small molecule agonists of the peroxisome proliferator-activated receptor gamma (PPARg) signaling pathway (AID 743094; active = well fitted activation curve with a large enough effect in the signal ratio in the repeat runs, not every such curve was filed as active; the % refers to the signal ratio)
Chain of Peroxisome proliferator-activated receptor gamma (Homo sapiens) (P37231 whole entry, looked up): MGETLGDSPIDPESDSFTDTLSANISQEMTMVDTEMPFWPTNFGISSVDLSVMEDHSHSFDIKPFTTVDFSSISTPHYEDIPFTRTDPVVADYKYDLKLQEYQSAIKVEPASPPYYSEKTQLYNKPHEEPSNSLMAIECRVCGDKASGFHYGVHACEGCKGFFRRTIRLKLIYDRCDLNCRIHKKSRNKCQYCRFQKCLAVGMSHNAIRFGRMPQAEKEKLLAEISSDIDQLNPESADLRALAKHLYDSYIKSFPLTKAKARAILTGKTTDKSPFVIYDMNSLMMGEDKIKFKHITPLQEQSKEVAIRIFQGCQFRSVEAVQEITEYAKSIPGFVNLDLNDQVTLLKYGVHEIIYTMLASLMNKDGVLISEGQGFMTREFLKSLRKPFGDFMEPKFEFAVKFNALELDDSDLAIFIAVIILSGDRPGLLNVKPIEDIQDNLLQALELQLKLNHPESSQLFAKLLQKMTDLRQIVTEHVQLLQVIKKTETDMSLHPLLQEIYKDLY
Method in brief: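 HEK293H PPARg-bla cells, 5 h settle at 37C/5% CO2; compound (DMSO) 17 h, 37C; B/G FRET substrate 1 h RT; fluorescence intensity read-out. qHTS format.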

[5] = target: Peroxisome proliferator-activated receptor gamma (Homo sapiens) (UniProt P37231); assay: qHTS assay to identify small molecule antagonists of the peroxisome proliferator-activated receptor gamma (PPARg) signaling pathway (AID 743191; calls by dose curve; also: series mostly up to about 63 µM; nearly all actives have a fitted effect of over 30% in size)
Method in brief: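 GeneBLAzer PPARg UAS-bla HEK293H cells carrying a UAS-driven beta-lactamase reporter were plated at 3000 cells/well, preincubated 5 h at 37C, then given compound for 17 h at 37C; LiveBLAzer B/G FRET substrate was read after 1 h at room temperature.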

[6] = qHTS assay to identify small molecule antagonists of the peroxisome proliferator-activated receptor gamma (PPARg) signaling pathway - cell viability counter screen (AID 743194); also: nearly all actives have a fitted effect of over 55% in size
Method in brief: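 PPARg-UAS-bla HEK293H cells were plated, rested 5 h at 37 C, then treated with compounds plus rosiglitazone (50 nM final) for 17 h at 37 C; viability was then read by CellTiter-Glo luminescence after 30 min at room temperature.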

[7] = qHTS assay for small molecule agonists of the antioxidant response element (ARE) signaling pathway (AID 743202; active = well fitted activation curve with a large enough effect in the signal ratio in the repeat runs, not every such curve was filed as active; the % refers to the signal ratio)
Method in brief: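 Following a 16 h, 37 C exposure of reporter HepG2 cells (ARE-driven beta-lactamase, 2,000 cells/well) to compounds, FRET substrate was applied for 2 h at room temperature and fluorescence intensity recorded.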

[8] = qHTS assay for small molecule agonists of the antioxidant response element (ARE) signaling pathway - cell viability counter screen (AID 743203; calls by dose curve; also: nearly all actives have a fitted effect of over 55% in size)
Method in brief: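 Luminescence read-out (CellTiter-Glo, 30 min at room temperature) measured cell viability in the same wells as the ARE beta-lactamase reporter. HepG2 ARE-bla cells were treated with compounds for 16 hrs at 37C/5% CO2.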

[9] = qHTS assay for small molecule activators of the heat shock response signaling pathway - cell viability counter screen (AID 743209); also: nearly all actives have a fitted effect of over 50% in size
Method in brief: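 HSE-bla HeLa; 1500 cells/well; overnight 37 C, 5% CO2; compound 5 h 37 C; LiveBLAzer B/G substrate 2.5 h RT; CellTiter-Glo 30 min RT; luminescence.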

[10] = qHTS assay for small molecule activators of the heat shock response signaling pathway (AID 743210; active = well fitted activation curve with a large enough effect in the signal ratio in the repeat runs, with a control signal flat, not every such curve was filed as active; the % refers to the signal ratio; also: series mostly up to about 63 µM)
Method in brief: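 Heat shock element–beta-lactamase HeLa reporter cells; qHTS with compounds for 5 h at 37 C; detection by FRET substrate fluorescence after 2.5 h at RT.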

[11] = qHTS assay to identify small molecule agonists of the peroxisome proliferator-activated receptor delta (PPARd) signaling pathway - cell viability counter screen (AID 743211); also: nearly all actives have a fitted effect of over 55% in size
Method in brief: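 Following 5 h plating at 37 C and 5% CO2, PPARd UAS-bla HEK293H cells took up test compounds for 17 h. Viability was quantified by luminescence 30 min after CellTiter-Glo addition at room temperature.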

[12] = qHTS assay to identify small molecule antagonists of the peroxisome proliferator-activated receptor delta (PPARd) signaling pathway - cell viability counter screen (AID 743213); also: nearly all actives have a fitted effect of over 50% in size
Method in brief: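 PPARd-bla HEK293H cells were treated with compounds plus agonist L165041 (300 nM final) for 17 h at 37 C. Viability was then read in the same wells by CellTiter-Glo luminescence after 30 min at room temperature.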

[13] = qHTS assay to identify small molecule agonists of the farnesoid-X-receptor (FXR) signaling pathway - cell viability counter screen (AID 743218); also: nearly all actives have a fitted effect of over 45% in size
Method in brief: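 Luminescence from CellTiter-Glo, read after 30 min at RT, reports viability of GeneBLAzer FXR-UAS-bla HEK 293T cells treated 16 h with compounds in the wells used for the beta-lactamase reporter.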

[14] = qHTS assay to identify small molecule antagonists of the farnesoid-X-receptor (FXR) signaling pathway - cell viability counter screen (AID 743221; active = well fitted cell-killing curve with a large enough effect in the repeat runs, not every such curve was filed as active; also: nearly all actives have a fitted effect of over 50% in size)
Method in brief: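 Compound effects on cell number were measured as CellTiter-Glo luminescence in HEK 293T cells expressing FXR-UAS-bla, after 16 h at 37 C with 50 uM CDCA (final).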

[15] = target: Vitamin D3 receptor (Homo sapiens) (UniProt P11473); assay: qHTS assay to identify small molecule agonists of the vitamin D receptor (VDR) signaling pathway (AID 743222; calls by dose curve)
Chain of Vitamin D3 receptor (Homo sapiens) (P11473 whole entry, looked up): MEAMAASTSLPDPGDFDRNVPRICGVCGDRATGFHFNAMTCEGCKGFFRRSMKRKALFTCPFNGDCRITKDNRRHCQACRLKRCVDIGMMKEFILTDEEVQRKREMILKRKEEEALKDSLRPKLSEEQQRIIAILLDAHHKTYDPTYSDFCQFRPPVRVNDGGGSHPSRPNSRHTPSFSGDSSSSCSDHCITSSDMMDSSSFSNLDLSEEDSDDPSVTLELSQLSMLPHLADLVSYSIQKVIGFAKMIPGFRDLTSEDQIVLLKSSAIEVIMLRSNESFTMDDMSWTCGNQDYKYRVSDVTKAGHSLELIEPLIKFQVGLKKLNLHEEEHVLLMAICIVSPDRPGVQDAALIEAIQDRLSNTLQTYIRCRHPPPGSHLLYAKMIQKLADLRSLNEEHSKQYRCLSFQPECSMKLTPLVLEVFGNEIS
Method in brief: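 Beta-lactamase reporter readout (LiveBLAzer B/G FRET, 2 h RT) in VDR-bla cells after 16 h compound treatment at 37C, 5% CO2; cells pre-incubated 4 h before pin transfer of DMSO solutions.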

[16] = target: Vitamin D3 receptor (Homo sapiens) (UniProt P11473); assay: qHTS assay to identify small molecule antagonists of the vitamin D receptor (VDR) signaling pathway (AID 743223; active = well fitted inhibition curve with a large enough effect in the signal ratio in the repeat runs, not every such curve was filed as active; the % refers to the signal ratio)
Method in brief: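 Beta-lactamase activity in VDR-bla cells is measured by FRET substrate fluorescence (2 h, room temperature) after cells spend 16 h at 37C with test compound and 3 nM final 1alpha,25-dihydroxyvitamin D3.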

[17] = target: Peroxisome proliferator-activated receptor delta (Homo sapiens) (UniProt Q03181); assay: qHTS assay to identify small molecule agonists of the peroxisome proliferator-activated receptor delta (PPARd) signaling pathway (AID 743212; calls by dose curve)
Chain of Peroxisome proliferator-activated receptor delta (Homo sapiens) (Q03181 whole entry, looked up): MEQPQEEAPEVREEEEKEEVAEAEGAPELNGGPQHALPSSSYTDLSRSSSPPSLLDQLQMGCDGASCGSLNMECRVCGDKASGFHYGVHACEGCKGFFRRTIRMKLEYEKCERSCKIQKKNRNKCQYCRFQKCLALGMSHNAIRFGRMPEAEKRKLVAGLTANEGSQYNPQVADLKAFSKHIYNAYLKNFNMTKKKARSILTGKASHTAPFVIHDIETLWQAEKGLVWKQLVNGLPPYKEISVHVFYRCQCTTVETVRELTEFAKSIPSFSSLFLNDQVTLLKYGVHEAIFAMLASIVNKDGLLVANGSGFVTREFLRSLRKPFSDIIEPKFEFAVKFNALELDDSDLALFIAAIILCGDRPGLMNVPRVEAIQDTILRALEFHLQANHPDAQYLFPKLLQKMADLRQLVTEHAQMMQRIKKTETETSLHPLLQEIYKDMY
Method in brief: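 Beta-lactamase reporter read by fluorescence (LiveBLAzer B/G FRET, 2 h, room temperature). Test agents, in DMSO, incubated at 37 C with PPARd-bla HEK293H cells.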

[18] = target: Peroxisome proliferator-activated receptor delta (Homo sapiens) (UniProt Q03181); assay: qHTS assay to identify small molecule antagonists of the peroxisome proliferator-activated receptor delta (PPARd) signaling pathway (AID 743215; active = well fitted inhibition curve with a large enough effect in the signal ratio in the repeat runs, not every such curve was filed as active; the % refers to the signal ratio;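 also: cells stimulated with agonist L165041 at 300 nM final during compound exposure; series mostly up to about 62 µM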)
Method in brief: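 HEK293H GeneBLAzer PPARd UAS-bla reporter cells; cpd + L165041 300 nM final, 17 h 37 C; LiveBLAzer B/G FRET substrate 2 h RT; fluorescence intensity read-out. Antagonist mode.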

[19] = target: Bile acid receptor (Homo sapiens) (UniProt Q96RI1); assay: qHTS assay to identify small molecule antagonists of the farnesoid-X-receptor (FXR) signaling pathway (AID 743217; active = well fitted inhibition curve with a large enough effect in the signal ratio in the repeat runs, not every such curve was filed as active; the % refers to the signal ratio)
Chain of Bile acid receptor (Homo sapiens) (Q96RI1 whole entry, looked up): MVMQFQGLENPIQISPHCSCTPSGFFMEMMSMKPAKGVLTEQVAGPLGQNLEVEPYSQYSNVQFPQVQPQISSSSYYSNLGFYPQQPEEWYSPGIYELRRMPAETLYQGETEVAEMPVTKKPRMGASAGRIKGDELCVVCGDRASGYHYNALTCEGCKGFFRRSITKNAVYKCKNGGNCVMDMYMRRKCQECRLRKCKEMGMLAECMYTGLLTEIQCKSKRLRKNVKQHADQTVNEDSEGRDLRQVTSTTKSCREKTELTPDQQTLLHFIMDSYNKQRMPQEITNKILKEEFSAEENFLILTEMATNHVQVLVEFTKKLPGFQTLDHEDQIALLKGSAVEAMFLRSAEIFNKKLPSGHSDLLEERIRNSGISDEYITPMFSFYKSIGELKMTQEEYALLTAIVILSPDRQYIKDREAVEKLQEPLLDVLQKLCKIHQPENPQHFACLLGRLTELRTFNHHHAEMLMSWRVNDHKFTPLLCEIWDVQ
Method in brief: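 Read-out: beta-lactamase FRET fluorescence (LiveBLAzer B/G substrate, 2 h, room temperature) in GeneBLAzer FXR-UAS-bla HEK 293T cells. Compounds were co-dosed with 50 uM chenodeoxycholic acid (final) and incubated 16 h at 37 °C.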

[20] = target: Bile acid receptor (Homo sapiens) (UniProt Q96RI1); assay: qHTS assay to identify small molecule agonists of the farnesoid-X-receptor (FXR) signaling pathway (AID 743220; active = well fitted activation curve with a large enough effect in the signal ratio in the repeat runs, not every such curve was filed as active; the % refers to the signal ratio)
Method in brief: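 FXR-UAS-bla HEK 293T cells carrying a UAS-driven beta-lactamase reporter were plated for 5 h at 37C/5% CO2, then exposed to DMSO-dissolved Tox21 10K compounds for 16 h at 37C. A LiveBLAzer B/G FRET substrate was loaded for 2 h at room temperature before fluorescence reading.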

Measured: Potency

O=C(O)CC(O)C(=O)O (stereo not given)
not listed: [17] | [18] | [19] | [20]
inactive: all other assays above

O=c1[nH]cnc2c1ncn2[C@H]1CC[C@@H](CO)O1
not listed: [10] | [15] | [16] | [19] | [20]
inactive: all other assays above

CC1(C)S[C@@H]2[C@H](NC(=O)[C@H](N)c3ccccc3)C(=O)N2[C@H]1C(=O)O
not listed: [10] | [15] | [16] | [17] | [18] | [19] | [20]
inactive: all other assays above

CS(=O)(=O)OCCCCOS(C)(=O)=O
not listed: [19] | [20]
inactive: all other assays above

NS(=O)(=O)c1cc2c(cc1Cl)NCNS2(=O)=O
not listed: [17] | [18]
inactive: all other assays above

O=C1NC(=O)C(c2ccccc2)(c2ccccc2)N1
not listed: [15] | [16] | [19] | [20]
inactive: all other assays above

Cc1cccc(C)c1
not listed: [19] | [20]
inactive: all other assays above

Cc1ncc([N+](=O)[O-])n1CCO
not listed: [15] | [16] | [19] | [20]
inactive: all other assays above
